Here are results for 39 molecules from PubChem BioAssay (NCI).

This is part of a sample that, as a whole, favours compounds with a hit. Of some 83,000 tested, about 20% had one in any assay.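 Negative percent growth values reflect cell death: -40 means 40% of the cells present at the start died, and -100 means all died.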 Calls of active or inactive are those of the source. Rule for the calls: active = growth percent below 10; inactive = the rest.

The assay deals with COLO 205 colon. Briefly: NCI-60 one-dose screen, 48 h (100 = growth as untreated, 0 = no growth, -100 = all killed). To be noted: 10 µM unless noted.
Regarding `N=C(N)c1ccc(-c2cc(Cl)cc(Cl)c2)cn1`, the growth was 19.5% (inactive).

On to `COc1cc(-c2nn(-c3cccc(NC(=O)c4cccc(C(F)(F)F)c4)c3)cc2-c2ccncc2)ccc1Cl`, for which the growth was 7.11% (active).

Take `CN(C)c1oc(C2OC2c2ccccc2)nc1C#N` (centres undefined): the growth was 94.5% (inactive).

For `O=C(NNC(=O)N1c2ccccc2C=Cc2ccccc21)c1ccccc1`, the growth is 112% (inactive).

On to `Cc1ccc(N2CCN(C(C)C(N)=O)CC2)cc1` (centres undefined), for which the growth is 122% (inactive).

Turning to `C=C(C)[C@@H]1C[C@H](O)Cc2cc(F)ccc2N1`, the growth is 101% (inactive).

With `c1ccc(-c2nnc(-c3ccccn3)s2)nc1`, the growth was 109% (inactive).

For `C=C1CCC2C(C)(CO)C(O)CCC2(C)C1C/C=C1/C(=O)OCC1Oc1ccccc1C` (centres undefined), the growth is 105% (inactive).

For `Cc1ccc(S(=O)(=O)C2=C3C(=C(c4ccccc4)c4ccccc43)CN(S(=O)(=O)c3ccc(C)cc3)C2)cc1`, the growth is 71.3% (inactive).

Take `COc1cc(C(=O)/C=C/c2c(C)n([O-])c3ccc(C(F)(F)F)cc3[n+]2=O)cc(OC)c1OC`: the growth was 46.2% (inactive).

Regarding `COc1ccc(C(=O)n2nc(/C=C/c3ccc(O)c(OC)c3)cc2/C=C/c2ccc(O)c(OC)c2)cc1`, the growth is -66.2% (active).

For the molecule `COc1cc(/C=N\NC(=O)CN2CCN(c3cc4c(cc3F)c(=O)c(C(=O)N/N=C/c3cc(OC)c(OC)c(OC)c3)cn4C3CC3)CC2)cc(OC)c1OC`, the growth was 7.48% (active).

For the molecule `CCCCCCN1CSC(=S)N(CCCCCC)C1`, the growth was 106% (inactive).

Regarding `Cc1csc(NC(c2ccc(Br)cc2)c2c(C)nc3ccccn23)n1` (centres undefined), the growth was 90.2% (inactive).

For `Fc1ccc(Nc2nc(NCCNc3ccnc4cc(Cl)ccc34)nc(N3CCOCC3)n2)cc1`, the growth is -85.7% (active).

As to `Cc1ccc(-c2nc(C#N)c(S(=O)(=O)n3nc(-c4ccccc4)cc3N)o2)cc1`, the growth is -44.1% (active).

`CCOC(=O)c1ccc2c(c1)c1c(C)c3cccnc3c(C)c1n2C`: the growth is 50.3% (inactive).

With `COc1ccc(-c2nc(SCCC(C)C)nc(Nc3ccc(F)c(Cl)c3)c2C#N)cc1`, the growth was 70.8% (inactive).

In the case of `N[C@@H]1CCN(C(=O)c2cc3cc(Cl)c(F)c(F)c3[nH]2)C1`, the growth is 110% (inactive).

Take `CC(C)(C)c1[nH]nc2c1C(c1cc3ccccc3[nH]c1=O)Nc1cc(C(=O)Nc3ccc(Cl)cc3)ccc1N2` (centres undefined): the growth was 83.6% (inactive).

On to `Cc1ccc(S(=O)(=O)NCCNc2nccc(-c3c(-c4cccc(N)c4)nc4sccn34)n2)cc1`, for which the growth was 105% (inactive).

On to `CN(C)c1ncnc2c1ccn2C1OC(CO)C(O)C1O` (centres undefined), for which the growth was 54.3% (inactive).

As to `C/C(=C\c1ccc(OCC(=O)O)c(Cl)c1Cl)[N+](=O)[O-]`, the growth is 112% (inactive).

Regarding `COc1ccc(/C=C/c2c(C(C)=O)c(C)nc3ccccc23)cc1`, the growth was 106% (inactive).

On to `COc1ccc(Nc2nn3c(C)cc(C)nc3c2C(=O)Nc2ccc(C)cc2)c(OC)c1`, for which the growth was 98.7% (inactive).

Take `Cc1[nH]c2ccc(F)cc2c1CCNC(=O)C1CCN(C(=O)c2ccccc2)C1` (centres undefined): the growth is 101% [25 µM] (inactive).

Regarding `N#Cc1c(Nc2ccccc2)nc2n(c1=O)-c1ccccc1Sc1ccccc1-2`, the growth was 84.1% (inactive).

For `C=C1CC2(OC1=O)C(=O)N(CCCN1C(=O)C3(CC(=C)C(=O)O3)c3ccccc31)c1ccccc12` (centres undefined), the growth was -58.8% (active).

Regarding `C=C(C)[C@@H]1CC[C@]2(C(=O)O)CC[C@]3(C)[C@H](CC[C@@H]4[C@@]5(C)C[C@@H](CC#Cc6ccc(C(F)(F)F)cc6)[C@H](O)C(C)(C)[C@@H]5CC[C@]43C)[C@@H]12`, the growth is 21.1% (inactive).

For the molecule `CCCCCCCCC(C)OC(=O)c1nn(C(C)=O)c2ccccc12` (centres undefined), the growth is 111% (inactive).

For `Oc1ccc2cc(Br)ccc2c1-c1c(O)ccc2cc(Br)ccc12`, the growth is 54.7% (inactive).

Take `COc1ccc(-c2cn(-c3cccc(C(=O)/C=C/c4cc(OC)c(OC)c(OC)c4)c3)c(=O)[nH]2)cc1OC`: the growth is 90.9% (inactive).

Take `N/C(=N\C(N)=N\c1nc2ccccc2s1)c1cccc(Br)c1`: the growth was 115% (inactive).

With `c1cc2[nH]ncc2cc1-c1nc2ccc3[nH]ncc3c2c2c1CCC2`, the growth was 25.7% (inactive).

`O=C(Nc1ccc(Cl)c(Cl)c1)NS(=O)(=O)c1cnccc1Oc1ccc(F)cc1`: the growth is 90.4% (inactive).

Take `Cc1ccc(C(=O)NCCCNc2nccc(-n3ccc4cccnc43)n2)cc1`: the growth is 103% (inactive).

Take `CC(C)(C)n1cc(-c2ccnc(NCCCNS(=O)(=O)c3ccccc3)c2)c(-c2cccc(O)c2)n1`: the growth is 14.7% (inactive).

Turning to `COc1ccc(C(=O)c2cc(OC)c(OC)c(OC)c2OC)cc1O`, the growth was 86% (inactive).

Turning to `C=C1C(=O)O[C@@H]2[C@@H]3O[C@@](C)(CC/C=C(\C)CCC[C@@H]2C)[C@H](O)C[C@@H]13`, the growth is 47.1% (inactive).
